The panel holds about 79,000 compounds, 15% with a hit somewhere; the sample as a whole holds those more often. Values without a mark were called inactive. Active and inactive are the calls of the source. Cut-off read from the data, not from the text of the source: active = growth inhibition above about 70%; inactive = the rest.

Test [1] in a line: NCI Yeast Anticancer Drug Screen. Data for the rad50 strain (AID 155).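 Note: 0% = growth of vehicle-only cultures of the same strain.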 The conditions noted are these: S. cerevisiae rad50 strain growth inhibition; at 50.0 µM; stronger effect = higher value. An outline of the steps:
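Inhibition values express reduced yeast growth in compound-treated cultures relative to vehicle-treated controls.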

Test [2] is described as follows: NCI Yeast Anticancer Drug Screen. Data for the mec2-1 strain (AID 157). The conditions noted are these: S. cerevisiae mec2-1 strain, at 50.0 µM, stronger effect = higher value. The method in brief: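 Mutant yeast (mec2-1) grown with compound; growth inhibition relative to vehicle control reported.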
A short description of test [3]: NCI Yeast Anticancer Drug Screen. Data for the sgs1 mgt1 strain (AID 161).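 Note: 0% = growth of cultures given vehicle only.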 The settings on record: S. cerevisiae sgs1 mgt1 strain, at 50.0 µM, stronger effect = higher value. The method in brief: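 Yeast cells carrying a defined DNA-repair defect were exposed to test compounds. Growth inhibition was measured relative to vehicle-treated controls.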
Test [4] in a line: NCI Yeast Anticancer Drug Screen. Data for the cln2 rad14 strain (AID 165).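 Note: 0% = growth equal to vehicle treated cultures.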 The conditions noted are these: S. cerevisiae cln2 rad14 strain, at 50.0 µM, stronger effect = higher value. The method in brief: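 Readout is yeast growth inhibition versus vehicle-treated controls, using a strain with cln2 and rad14 alterations exposed to compound.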
Test [5] can be described thus: NCI Yeast Anticancer Drug Screen. Data for the bub3 strain (AID 167). The conditions noted are these: S. cerevisiae bub3 mutant strain, at 50.0 µM, stronger effect = higher value. The method in brief: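 Steps: expose the mutant yeast strain to compound; grow alongside vehicle-treated cultures; measure growth; express inhibition against the vehicle cultures.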
The nature of test [6]: NCI Yeast Anticancer Drug Screen. Data for the mlh1 rad18 strain (AID 175). The conditions noted are these: S. cerevisiae mlh1 rad18 strain growth inhibition; at 50.0 µM; stronger effect = higher value. An outline of the steps:
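Genetically defined yeast (DNA repair-deficient) exposed to compounds; growth inhibition determined relative to vehicle.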

Turning to `O=C1NC(=O)C(=CN2C(=O)/C(=C/c3ccc([N+](=O)[O-])cc3)SC2=S)C(=O)N1`, the growth inhibition in test [1] is -0.4%; in test [2], 33.2%; in test [3], 40.6%; in test [4], 20.4%; in test [5], 20.6%; in test [6], 21.9%.
As for `CCC(CC)C(=O)O`, the growth inhibition in test [1] was -11.2%; in test [2] it was -3.5%; in test [3], -34.4%; in test [4] it was -22.5%; in test [5] it was 7.85%; in test [6] it was -34.8%.
As for `OCc1cc2ccc3ccccc3c2[nH]1`, the growth inhibition was 25.3% in test [1]; 24.9% in test [2]; 47.9% in test [3]; 2.65% in test [4]; 25.5% in test [5]; 25.6% in test [6].
Turning to `CC(C)Cc1ccc(NC2=C(Cl)C(=O)c3ccccc3C2=O)cc1`, the growth inhibition in test [1] was 19.3%; in test [2] it was 19.7%; in test [3], 13.7%; in test [4] it was 25.1%; in test [5], 15.1%; in test [6], 28.1%.
Regarding `CC(C)(C)SCCCCO`, the growth inhibition was -7.3% in test [1]; 19.4% in test [2]; -0.8% in test [3]; 0.35% in test [4]; -5.2% in test [5]; -3.15% in test [6].
Turning to `O=C1CSC(=S)N1.[Cu+2]`, the growth inhibition was -7.9% in test [1]; -9.5% in test [2]; 7.7% in test [3]; -7.65% in test [4]; -4.5% in test [5]; 4.3% in test [6].
On to `CCC1NC(=O)C(NC(=O)c2ncccc2O)C(C)OC(=O)C(c2ccccc2)NC(=O)C2CC(=O)CCN2C(=O)C(Cc2ccccc2)N(C)C(=O)C2CCCN2C1=O` (stereo not given), for which the growth inhibition in test [1] was -6.9%; in test [2], -32.6%; in test [3] it was -29.1%; in test [4] it was -17.4%; in test [5] it was -6.45%; in test [6], 0.3%.
For `CCN(CC)CC(C)C(O)(Cc1ccccc1)c1ccc(Cl)cc1` (stereo not given), the growth inhibition was 21.4% in test [1]; 17.6% in test [2]; 27.9% in test [3]; 33.5% in test [4]; 10.1% in test [5]; 17.4% in test [6].
As for `O=C(O)c1ccc([N+](=O)[O-])c(P(=O)(O)O)c1`, the growth inhibition in test [1] was -5.95%; in test [2] it was -7%; in test [3], -12.2%; in test [4], -42.8%; in test [5], -29.6%; in test [6], -3.5%.
For the molecule `CCCCCC(O)(CCCC)CCCC`, the growth inhibition is -0.45% in test [1]; -5.6% in test [2]; -14.3% in test [3]; -12.6% in test [4]; -0.55% in test [5]; -1.15% in test [6].
`Cc1cc2c(cc1C=O)C(C)(C)CCC2`: the growth inhibition in test [1] is 9.75%; in test [2], 0.85%; in test [3] it was -6.85%; in test [4] it was -32.2%; in test [5], 2.85%; in test [6] it was 26.2%.
For `Nc1ccc(N2CCN(c3ccc(N)cc3)CC2)cc1`, the growth inhibition in test [1] is 12.2%; in test [2] it was -9.95%; in test [3], 16%; in test [4] it was 10.2%; in test [5] it was 12.3%; in test [6], 15.8%.
With `C/C(=N\N=C(\Cc1ccccc1)c1ccccc1)c1ccccc1`, the growth inhibition in test [1] is 1.7%; in test [2], 3.95%; in test [3] it was -11.6%; in test [4] it was -25.2%; in test [5] it was -1.65%; in test [6], 2.8%.
For the molecule `COc1ccc(C)cc1NC(=S)NC(=O)c1cccc([N+](=O)[O-])c1`, the growth inhibition in test [1] was 2.25%; in test [2], 4.85%; in test [3] it was 4.45%; in test [4], -2.5%; in test [5] it was 20.2%; in test [6], 0.3%.
For the molecule `Cc1ccc(Nc2c3ccccc3nc3ccccc23)cc1C`, the growth inhibition in test [1] is 98.8% (active); in test [2], 95.8% (active); in test [3] it was 97.7% (active); in test [4], 90.6% (active); in test [5] it was 90.2% (active); in test [6] it was 98.5% (active).
For `OC1CC2C=CC1CC2` (stereo not given), the growth inhibition in test [1] is 14.9%; in test [2], 10.3%; in test [3] it was 2.4%; in test [4], 13.2%; in test [5], 25.1%; in test [6], 14.4%.
Turning to `O=C(NC(=O)c1c(F)cccc1F)Nc1nc2c(Cl)cccc2s1`, the growth inhibition is 21.4% in test [1]; 14.7% in test [2]; 10.1% in test [3]; -4.9% in test [4]; -6.55% in test [5]; 17.6% in test [6].
Regarding `O=C(CCc1ccccc1)n1cccc1CO`, the growth inhibition in test [1] was -10.1%; in test [2] it was -21.1%; in test [3], -6.85%; in test [4], 17.9%; in test [5], 16.2%; in test [6], 1.35%.
For the molecule `Cc1ccc2[nH]c(=O)[nH]c2c1`, the growth inhibition in test [1] is -13.6%; in test [2] it was -6.2%; in test [3] it was -0.25%; in test [4] it was -5.3%; in test [5], 2.15%; in test [6] it was -22.4%.
Consider `CCCN(CCCC(NC(C)=O)C(=O)NCc1ccccc1)C(=O)N(C)N=O` (stereo not given), for which the growth inhibition is -21.1% in test [1]; -24.8% in test [2]; -4.25% in test [3]; 19.9% in test [4]; -14.8% in test [5]; -11.9% in test [6].

(Values after PubChem BioAssay (NCI).)
